Growth data for 15 compounds are collected here from PubChem BioAssay (NCI).

SMILES strings stand for the structures. About 83,000 compounds went through this panel and 20% of them were active in at least one assay; those are over-represented in the sample as a whole.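 Results are percent growth after 48 hours of single-concentration exposure. 100 means growth as in untreated cells, lower positive values show inhibition; negative values down to -100 show cell death.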 Active and inactive are the calls of the source. The calls were made as follows: active = growth percent below 10; inactive = the rest.

The test system of the assay is HL-60(TB) leukemia. Nature of the assay: NCI-60 one-dose screen, 48 h (100 = growth as untreated, 0 = no growth, -100 = all killed). The settings on record: 10 µM unless noted.
For `Nc1ccc(Nc2ncnc3sc4c(c23)CCN(Cc2ccccc2)C4)cc1`, the growth was 102% (inactive).
As to `Cc1ccc(C2=Nn3c(nnc3-c3ccccc3)SC2)cc1`, the growth was 7.74% (active).
As for `CCN(CC)c1ccc(NC2=C(Cl)C(=O)c3nc(C)ccc3C2=O)cc1`, the growth was -34.6% (active).
Then `O=C(Nc1cc(Cl)cc(Cl)c1)Nc1ccc2oc(=O)ccc2c1`, with 0.984% (active); and `CN(c1ccc(Br)cc1)S(=O)(=O)c1ccc(-c2cnc(C3CC3)o2)cc1`, with -25.1% (active).
Then `NC(=O)c1cccc(-n2ccc3cc(NC(=O)Nc4ccc(N5CCOCC5)c(C(F)(F)F)c4)ccc32)n1`, with -52.2% (active); and `CCOC(=O)/C(F)=C/C1CC1CCc1cccc(C(F)(F)F)c1` (stereo not given), with 91.4% (inactive).
With `Cn1ccnc1C(=O)/C=C/c1ccc(CNC(=O)c2ccc(F)cc2)cc1`, the growth was -4.42% (active).
`CCOC(=O)c1ccc(NC2=CC(=O)C(C)=C(C)C2=O)cc1`: the growth was 53% (inactive).
As to `NC(=O)c1c(NC(=O)c2ccc(C3CCCCC3)cc2)sc2c1CCC(=O)C2`, the growth is 7.79% (active).
Turning to `c1ccc(C(c2nc3ncncc3[nH]2)N2CSc3nc4ccccc4n3C2)cc1` (stereo not given), the growth was 108% (inactive).
For `CNc1sc(S(=O)(=O)NC)nc1S(=O)(=O)c1ccc(C)cc1`, the growth was 101% (inactive).
Turning to `N#Cc1c(-c2cccs2)cc(-c2cnccn2)nc1SCC(=O)N/N=C/c1ccncc1`, the growth was 118% (inactive).
Take `NS(=O)(=O)c1ccc(Nc2nc(N/N=C/c3ccc([N+](=O)[O-])cc3)nc(Nc3ccccc3)n2)cc1`: the growth is 35% (inactive).
On to `COc1ccc(/C=N/NC(=O)c2[nH]c3ccc(Br)cc3c2-c2ccccc2)s1`, for which the growth is -44.2% (active).
